SMILES strings stand for the structures. The whole screen tested about 16,000 compounds, of which about 4,000 (25%) were called active. Not shown: some 26% with an inconclusive outcome. Not all results are given here. Unmarked numbers belong to inactive results. The call rests on the fitted dose curve; in most records, active means well fitted curve in the direction sought with a large enough effect; inconclusive means small, poorly fitted or top-dose-only effect, or effect the other way; inactive means no such curve, though single readings can be large or run the other way.
On the % scale 0 is the no-effect control and ±100 the full control effect.

Chain of Cytochrome P450 2C9 (Homo sapiens) (P11712 whole entry, looked up): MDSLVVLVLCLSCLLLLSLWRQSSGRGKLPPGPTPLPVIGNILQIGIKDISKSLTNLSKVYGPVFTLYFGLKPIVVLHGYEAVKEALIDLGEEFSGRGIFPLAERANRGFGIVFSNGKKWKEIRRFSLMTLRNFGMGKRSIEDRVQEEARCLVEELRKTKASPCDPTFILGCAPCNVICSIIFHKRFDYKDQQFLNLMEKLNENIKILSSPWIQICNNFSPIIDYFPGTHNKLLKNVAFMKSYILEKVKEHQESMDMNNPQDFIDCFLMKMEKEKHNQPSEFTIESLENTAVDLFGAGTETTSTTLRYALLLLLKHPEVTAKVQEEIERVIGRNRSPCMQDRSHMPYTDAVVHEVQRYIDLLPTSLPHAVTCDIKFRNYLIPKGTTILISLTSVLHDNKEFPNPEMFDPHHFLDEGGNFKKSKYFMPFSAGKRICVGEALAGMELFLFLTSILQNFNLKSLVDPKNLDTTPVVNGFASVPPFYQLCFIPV

This experiment has as its target Cytochrome P450 2C9 (Homo sapiens) (UniProt P11712). Description: Cytochrome panel assay with activity outcomes. The note with it: recombinant CYP, pro-luciferin dealkylation, luminescence, p450-cyp2c9; series mostly up to 57.1 µM; activity, negative = inhibition: at the top concentration.
`CCOc1ccc(NC(=O)c2ccc(OC)cc2)cc1`: the “activity, negative = inhibition” value was -18.5%.
On to `COc1ccc(CNc2ccnc(-c3ccc4c(c3)OCO4)n2)c(OC)c1`, for which the activity, negative = inhibition is -25.6% [at 2.29 µM].
For the compound `CCN(CC)CCOC(=O)[C@@H](Cc1cccc2ccccc12)C[C@@H]1CCCO1`, the activity, negative = inhibition was 19.7% [at 25.6 µM].
As for `c1cncc(CNc2nc(-c3ccoc3)nc3ccccc23)c1`, the activity, negative = inhibition is 0.547% [at 2.29 µM].
Take `CCc1cc2c(=O)n(-c3ccccc3)c(=S)[nH]c2s1`: the half-maximal activity concentration (AC50) was 14.1 µM (active).
On to `CCN(c1ccccc1)c1cc(NC)[n+](C)c(C)n1`, for which the “activity, negative = inhibition” value is 5.78%.
In the case of `CC(C)(C)CNCCO`, the activity, negative = inhibition was 3.65% [at 11.4 µM].
Regarding `COc1ccc(NC(=O)C2CC(=O)NC3=C2C(=O)CC(C)(C)C3)cc1` (configuration not stated), the “activity, negative = inhibition” value was -7.67%.
Same read-out and setting: next, `CCS(=O)(=O)N1CCC(C(=O)NCCCOC)CC1`: -32.5%; `N#Cc1c(NC(=O)CCC(=O)O)ccc2ccccc12`: -7.5% [at 11.4 µM]; `N#Cc1cccc(-c2nc(NCc3ccccc3)c3ccccc3n2)c1`: -29.7% [at 2.29 µM].
`O=C(N/N=C/C=C/c1ccc([N+](=O)[O-])cc1)c1cccs1`: the “activity, negative = inhibition” value was -12.7%.
On to `CCNc1ncc2nc(-c3ccc(F)cc3)c(=O)n(C[C@H]3CCCO3)c2n1`, for which the “activity, negative = inhibition” value was 18.5%.
As to `c1nc(NCCN2CCOCC2)c2cc(-c3ccc4c(c3)OCO4)ccc2n1`, the activity, negative = inhibition is 6.81% [at 2.29 µM].
As to `COCC(=O)N1CCC2(CCCN(c3ccncc3)C2)CC1`, the “activity, negative = inhibition” value is -17.3%.
With `CCS(=O)(=O)N1CCC(C(=O)NCCCN2CCCC2)CC1`, the “activity, negative = inhibition” value is 14.5%.
Still for that read-out and setting: next, `Cc1noc(C)c1-c1cc(NC2CC2)ncn1`: -1.99% [at 2.29 µM]; `COc1ccc(N(CC(=O)O)N=O)cc1`: -1.12% [at 11.4 µM]; `CN=C(NC#N)NCCSC[C@H]1N=CN=C1C`: -19.2% [at 25.6 µM].
`CC(C)(C)NC(=O)C(c1ccccn1)N(C(=O)C1CSC(=O)C1)c1ccc(F)cc1` (configuration not stated): the “activity, negative = inhibition” value is -13.1%.
Take `Cc1onc(-c2ccccc2Cl)c1C(=O)Nc1nnc(Cc2ccc(Cl)cc2)s1`: the AC50 was 1.26 µM (active).
In the case of `COCCNC(=O)CCn1nc(-c2ccc(Cl)cc2)ccc1=O`, the “activity, negative = inhibition” value was -24.3%.
Regarding `CN(C)c1ncc2nc(-c3ccc(F)cc3)c(=O)n(Cc3cccs3)c2n1`, the “activity, negative = inhibition” value was -2.96%.
For the compound `CN(C)Cc1cc(Cl)c(O)c(CN(C)C)c1`, the activity, negative = inhibition is -9.61% [at 11.4 µM].
For the compound `Cc1cnc(CNc2ncncc2-c2ccoc2)cn1`, the “activity, negative = inhibition” value was 6.74% [at 2.29 µM].
With `O=c1cc(CF)[nH]c(=S)[nH]1`, the activity, negative = inhibition was 8.7% [at 11.4 µM].
As to `C[n+]1cc2c3c(ccc2c2ccc4cc5c(cc4c21)OCO5)OCO3`, the “activity, negative = inhibition” value was -18.7%.
As for `CC(C)Oc1ccc(CNC(=O)CC(c2ccccc2)c2cc(Cl)ccc2O)cc1` (configuration not stated), the AC50 is 2.24 µM (active).
Take `C=CCc1cc(C=O)cc(OC)c1OCc1ccc(Cl)cc1`: the AC50 is 8.91 µM (active).
Take `CCN1C(=O)[C@H]2[C@H]3[C@H](O)[C@H](O)C/C(=N/OCC(C)C)[C@H]3CC[C@@H]2C1=O`: the activity, negative = inhibition is -3.02% [at 11.4 µM].
For `O=[N+]([O-])c1ccc(C2CCCC/C2=N\OCc2cccc(F)c2)c([N+](=O)[O-])c1` (configuration not stated), the AC50 is 7.94 µM (active).
With `COc1ccc(COC(=O)N/N=C2/C[C@@H](O)[C@@H](O)[C@@H]3[C@@H]4C(=O)N(c5cccc(Oc6ccccc6)c5)C(=O)[C@H]4CC[C@H]23)cc1`, the activity, negative = inhibition was -15.2% [at 11.4 µM].
Regarding `O=C(c1cc(Br)ccc1O)c1cc(Br)ccc1O`, the AC50 is 0.1 µM (active).
With `Cc1c(Cl)c([N+](=O)[O-])nn1Cc1ccc(C(=O)N/N=C\c2cc(Cl)ccc2O)o1`, the AC50 was 3.98 µM (active).
For `CCOC(=O)C1=C(N)n2c(s/c(=C\c3ccco3)c2=O)=C(C(=O)OCC)C1c1ccco1` (configuration not stated), the AC50 is 1.26 µM (active).
As to `Cc1cnc(CNc2cc(-c3cccc(C#N)c3)ncn2)cn1`, the activity, negative = inhibition is 19.4% [at 2.29 µM].
Same read-out and setting: for `O=C(O)C(Cl)(c1ccccc1)c1ccccc1` the value was -22.8% [at 11.4 µM].
For `Cc1ccc(COc2ccc(Br)cc2/C=N/O)cc1`, the AC50 was 2.82 µM (active).
Consider `Cc1ccccc1-c1cc(NCc2cccnc2)ncn1`, for which the activity, negative = inhibition is -13% [at 2.29 µM].
With `COCCNc1ncnc2ccc(-c3c(C)noc3C)cc12`, the activity, negative = inhibition was 7.8% [at 2.29 µM].
On to `COc1c(O)cc2c(c1O)[C@@H]1O[C@@H](CO)[C@@H](O)[C@@H](O)[C@@H]1OC2=O`, for which the activity, negative = inhibition was -0.188% [at 25.6 µM].
For `Clc1ccc(-c2csc(N3CCC(c4ccccc4)C3)n2)cc1` (configuration not stated), the half-maximal activity concentration (AC50) is 14.1 µM (active).
As to `COCCNc1nc(SCc2ccccc2)nc2sc3c(c12)CCC3`, the AC50 (commonly the concentration at which the activity in the assay is half-maximal) was 3.16 µM (active).
As to `CN(CCCNC(=O)C1CCC(=O)N1Cc1ccccc1Cl)c1ccccc1` (configuration not stated), the “activity, negative = inhibition” value is -22.6%.
For the compound `COc1ccc2c(c1)c(=O)oc1c(C)c(OCC(=O)N3CCc4ccccc4C3)ccc12`, the AC50 is 1 µM (active).
With `O=C(O)C[C@H](NC(=O)CP(=O)(O)O)C(=O)O.[NH-][C@@H]1CCCC[C@@H]1[NH-].[Pt]`, the “activity, negative = inhibition” value is -7.92% [at 11.4 µM].
For the compound `Brc1ccc2ncnc(Nc3cccc4ccccc34)c2c1`, the AC50 was 2.51 µM (active).

The values above are taken from PubChem BioAssay AID1851 (National Center for Advancing Translational Sciences (NCATS), 2009).
